Bioassay records: PubChem BioAssay, National Center for Advancing Translational Sciences (NCATS)
The list is not random: actives were taken first. Their share in the collection is about 10%.
HEK cytotox = Cytotoxic Profiling in HEK 293 Cell Line of Diverse Libraries Using Quantitative High-Throughput Screening | HEK 293 viability, ATP luminescence (CellTiter-Glo), 48-72 h | Potency, µM (highest dose often 115 µM), inactives show top-dose activity change, negative = cytotoxicity, usual class: inhibitors | AID 1345083, 2018 | 94,000 tested, 6.6% active; also: nearly all actives have a fitted effect of over 60% in size
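ATP-coupled CellTiter-Glo luminescence served as viability read-out, recorded 10 min after reagent addition at room temperature. HEK 293 cells, 250 cells/well, had been incubated with pintool-transferred compound for 48 or 72 hr at 37 degree Celsius.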
Luciferase inh = Firefly luciferase inhibition profiling of diverse chemical library using quantitative high-throughput screening | Luciferin 4-monooxygenase (Photinus pyralis), P08659 | purified P. pyralis luciferase, luminescence, biochemical | 76,000 tested, 2.5% active | AID 1347043, 2019 | Potency, µM (doses to about 115 µM), usual class: inhibitors; also: nearly all actives have a fitted effect of over 65% in size
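FLuc 10nM, D-luciferin 10uM, ATP 10uM, Mg acetate 10mM, Tris acetate pH 7.5, Tween/BSA; cpd qHTS; enzyme added last; CCD luminescence.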
3T3 cytotox = Cytotoxic Profiling in NIH 3T3 Cell Line of Diverse Libraries Using Quantitative High-Throughput Screening; AID 1345082, 2018; 94,000 tested, 4.3% active; Potency, µM (doses to about 96.7 µM), inactives show top-dose activity change, negative = cytotoxicity, usual class: inhibitors; NIH 3T3 viability, CellTiter-Glo ATP luminescence, 48-72 h; also: nearly all actives have a fitted effect of over 55% in size
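Luminescent ATP readout (CellTiter-Glo, 10 min RT) after 48 or 72 hr compound exposure of NIH 3T3 cells seeded at 400 cells/well in 1536-well format; quantitative HTS.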
NPR1 antag = Natriuretic polypeptide receptor (hNpr1) antagonism - Primary qHTS | AID 1347048, 2019 | Potency, µM (titrated, usually from 46.3 µM), without a hit: at the highest dose activity change, negative = inhibition, hits mostly inhibitors | HEK293 hNpr1 GloSensor cGMP, ANP-stimulated luminescence | Atrial natriuretic peptide receptor 1 (Homo sapiens), P16066 | 76,000 tested, 1.6% active; calls by dose curve; also: nearly all actives have a fitted effect of over 60% in size
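HEK293 cells stably expressing human Npr1 and cGMP GloSensor pGS-40F, loaded 2 h with 2% GloSensor reagent, given compound 30 min at room temperature. Luminescence read before and 20 min after 0.1 nM hNppA.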
GPT2 inh = Primary qHTS assay for inhibitors of Glutamate pyruvate transaminase 2 (GPT2); Alanine aminotransferase 2 (Homo sapiens), Q8TD30; Recombinant GPT2, coupled pyruvate oxidase/HRP Amplex Red fluorescence; Potency, µM (top dose mostly 57.7 µM), inactives show at the top dose activity change, negative = inhibition, usual class: inhibitors; 100,000 tested, 0.25% active; AID 1671188, 2021; also: nearly all actives have a fitted effect of over 60% in size
Target sequence (Q8TD30 whole entry, looked up): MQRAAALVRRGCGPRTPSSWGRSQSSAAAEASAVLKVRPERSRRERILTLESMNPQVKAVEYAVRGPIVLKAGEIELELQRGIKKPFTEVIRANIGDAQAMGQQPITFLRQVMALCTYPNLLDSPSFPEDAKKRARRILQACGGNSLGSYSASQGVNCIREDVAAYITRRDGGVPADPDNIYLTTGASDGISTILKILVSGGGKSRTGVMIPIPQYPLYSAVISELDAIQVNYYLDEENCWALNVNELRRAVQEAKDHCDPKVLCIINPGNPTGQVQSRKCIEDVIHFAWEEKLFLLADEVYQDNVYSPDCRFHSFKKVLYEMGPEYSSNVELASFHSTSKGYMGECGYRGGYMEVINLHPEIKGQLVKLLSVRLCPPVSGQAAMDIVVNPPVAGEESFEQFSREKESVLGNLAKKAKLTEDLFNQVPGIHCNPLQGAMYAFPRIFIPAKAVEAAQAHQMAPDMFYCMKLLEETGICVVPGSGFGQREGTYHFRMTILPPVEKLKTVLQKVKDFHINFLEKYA
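GPT2 10ng/uL, a-KG 250uM, L-Ala 2mM, HEPES pH7.5 + 0.0001% Tween; 30 min RT. Then Amplex mix (PO/HRP/ThPP), 30 min RT dark, fluorescence. AOA 50uM used as positive control.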
The depositor's hits bear a star; [ ] = dose if it differs, or a comment. Unless noted, calls follow the shape of the dose curve; as a rule, active = well fitted curve in the direction sought with a large enough effect; inconclusive = small, poorly fitted or top-dose-only effect, or another doubt; inactive = no such curve, though single readings can be large; an effect the other way counts as inactive or inconclusive. % is scaled to controls: 0 for no effect and ±100 for the full control effect; potency is read from the fitted curve at half-maximal effect.

For CCn1nccc1C(=O)NC1CCN(c2cc(-c3ccccc3)[nH]n2)CC1 the results were HEK cytotox inconclusive, Luciferase inh inactive, 3T3 cytotox -14.2%, NPR1 antag -14.8% and GPT2 inh 2.1%.
`O=C(C[C@@H]1CCNC[C@@H]1Cc1cc(-c2ccccc2)on1)NC1CCCCC1` gave HEK cytotox 100µM*, Luciferase inh inactive, 3T3 cytotox inconclusive, NPR1 antag -9.8%[70.6 µM] and GPT2 inh inactive.
For COc1ccc(-c2cc3c(=O)n(CCNC(=O)c4cc(OC)cc(OC)c4)ccn3n2)cc1 the results were HEK cytotox -5.2%, Luciferase inh inactive, 3T3 cytotox -23.5%, NPR1 antag -17.2% and GPT2 inh inactive.
`O=C(Nc1cccc(-c2nnc3n2CCCC3)c1)C1CCCC1` gave HEK cytotox 10.5%, Luciferase inh inactive, 3T3 cytotox inactive, NPR1 antag 1.0% and GPT2 inh inactive.
`COC(=O)[C@@H]1Cc2c([nH]c3ccccc23)[C@H]2C[C@@H](NCc3cccnc3)C[C@@H](c3ccccc3)N21` gave HEK cytotox 22.4µM*, Luciferase inh inactive, 3T3 cytotox inconclusive, NPR1 antag -6.1% and GPT2 inh inactive.
For CC(C)(C)C(=O)N1CCCC(C(=O)N2CCCC(c3nc4ccncc4[nH]3)C2)C1 (stereo unspecified) the results were HEK cytotox -17.5%, 3T3 cytotox -25.6% and GPT2 inh -5.5%.
For CCCn1ncc(CN2CC[C@H](N3CCN(C)CC3)[C@H](CCC(=O)O)C2)c1C the results were HEK cytotox -22.5%, Luciferase inh inactive, 3T3 cytotox -5.3%, NPR1 antag -2.4% and GPT2 inh 0.6%.
Screening CN1CCc2c([nH]c3ccccc23)C12CCN(C(=O)c1ccc(Cn3ccnc3)o1)CC2 returned HEK cytotox 89.1µM*, Luciferase inh inactive, 3T3 cytotox -23.8%, NPR1 antag 0.6% and GPT2 inh 3.6%.
CC(=O)NCCC1CCN(C(=O)Nc2ccc(C)c(F)c2)CC1 was read as HEK cytotox 3.4%, Luciferase inh 5.01µM*, 3T3 cytotox inactive, NPR1 antag -27.9% and GPT2 inh 3.8%.
Cn1ccc2c(C(=O)NCc3cccnc3)nc(-c3cnn(Cc4ccccc4)c3)cc21 was read as HEK cytotox 63.1µM*, Luciferase inh inactive, 3T3 cytotox inconclusive, NPR1 antag -12.7%[70.6 µM] and GPT2 inh -0.5%[88.5 µM].
Cn1ccc2c(C(=O)NCc3cccnc3)nc(-c3cccc(N4CCOCC4)c3)cc21 was read as HEK cytotox inconclusive, Luciferase inh inactive, 3T3 cytotox inconclusive, NPR1 antag -20.6%[70.6 µM] and GPT2 inh inactive.
Screening CC1CCN(C(=O)C[C@@H]2c3nc(NC(=O)c4cccc(F)c4)sc3C[C@@H]3[C@](C)(CO)[C@H](O)CC[C@]32C)CC1 returned HEK cytotox inconclusive, Luciferase inh inactive, 3T3 cytotox inconclusive, NPR1 antag -17.4% and GPT2 inh inactive.
For CN(C)C1(CC2CC2)CCN(Cc2cccc(F)c2)CC1 the results were HEK cytotox -4.3%, 3T3 cytotox -29.2% and GPT2 inh 2.9%.
O=C(/C=C/c1ccc(O)c(O)c1)OCCc1ccccc1 was read as GPT2 inh -3.1%.
For Clc1ccc(CNC[C@H]2Cn3c(-c4ccccc4)cnc3CO2)cc1 the results were HEK cytotox 100µM*, Luciferase inh inactive, 3T3 cytotox 89.1µM*, NPR1 antag inconclusive and GPT2 inh -8.7%[88.5 µM].
Screening COc1ccc(-c2ccc(C(=O)NCCCc3ccccc3)cc2)nn1 returned HEK cytotox -22.7%[172 µM] and 3T3 cytotox inconclusive.
